For 51 compounds, INHIBITION results are on record in ChEMBL document CHEMBL4513216, “Probing the Open Global Health Chemical Diversity Library for Multistage-Active Starting Points for Next-Generation Antimalarials” (ACS Infect Dis, 2020).

Each structure is given as a SMILES string. The whole screen tested about 68,000 compounds, of which about 2,700 (4%) showed an effect of 50% or more. The list comes from a sample in which strong results are over-represented; it also holds similar structures and randomly drawn compounds.

The subject of the test is Plasmodium berghei. The experiment in a line: Screen against P. berghei liver stage (PbLuc), transformed with Luciferase, at 2uM. In kind it is functional, HepG2. The settings on record: tested at 2 uM.
For `CCNC(=O)C(C)NC(=O)Nc1ccccc1SCC` (stereo unspecified), the INHIBITION is listed as 60.13%.

Turning to `O=C(Nc1cccnc1)C1Cc2nc(-c3ccsc3)sc2N1CC1CC1` (stereo unspecified), the INHIBITION is 18.2%. Regarding `CCCSc1ccccc1NC(=O)N1CCC(N2CCSCC2)CC1`, the INHIBITION was 27.05%.

Regarding `CS(=O)(=O)Cc1nc(CN2CCC(C(F)(F)F)CC2)cs1`, the INHIBITION came out at 62.51%. Regarding `O=C(C1CC=CC1)N1C[C@H]2CN(Cc3ccncc3)C(=O)[C@H]2C1`, the INHIBITION is reported as 30.57%. Regarding `CCN1C[C@@H]2C[C@H](C(=O)NCc3cccnc3)[C@H](C1)O2`, the INHIBITION worked out at -19.81%. Under `COc1ccc(C[C@@H]2CC[C@H](CN(C)C3CCN(C)CC3)O2)cc1` stands 68.08%. For `O=C(CSc1nnc[nH]1)NCc1sccc1Br`, the INHIBITION was 32.1%. In the case of `COCc1ncc(CN2CC[C@@](O)(COC)C(C)(C)C2)cn1`, the INHIBITION stood at -20.75%. With `CCCNC(=O)C1CCN(Cc2csc(C(C)(C)C)n2)CC1`, the INHIBITION is listed as -21.58%. For `CC(C)(C)n1ncc2c1CCCC2NCc1ccc2c(c1)CCO2` (stereo unspecified), the INHIBITION is listed as 64.67%. `Cc1ccc(C(C)NCc2cn(CCC(N)=O)c3ccccc23)cc1C` (stereo unspecified): the INHIBITION amounted to 61.63%. Consider `COc1ccc(C[C@H]2CN(C(=O)c3ncccn3)CC[C@@H]2OC)cc1`, for which the INHIBITION came out at 33.74%.

Take `CC(C)c1nc(CN(C)C2CCCN(c3cccnn3)C2)no1` (stereo unspecified): the INHIBITION was determined as -68.26%. For `CCOc1ccc(CN2CCCC(c3cc4ncccc4[nH]3)C2)cc1` (stereo unspecified), the INHIBITION is given as -12.12%. `Cc1nc(C2CCCN(C(=O)CCCn3cccn3)C2)sc1C` (stereo unspecified): the INHIBITION is 15.67%.

Consider `Cc1ccc(NC2CCN(C(=O)Cc3c(C)noc3C)CC2)nn1`, for which the INHIBITION stood at -25.13%. With `CS(=O)(=O)Cc1cc(F)ccc1NCc1nnsc1Cl`, the INHIBITION was -13.68%. As to `Cc1cccc(CN2CCOC3(CCCN(CC(=O)N(C)C)C3)C2)n1` (stereo unspecified), the INHIBITION came out at -25.4%. With `c1cncc(-c2noc(CN3CCCC(Cn4cncn4)C3)n2)c1` (stereo unspecified), the INHIBITION is on record as -9.22%.

Consider `O=C(Cc1ccccn1)N1CCc2ncnc(N3CCCC3)c2CC1`, for which the INHIBITION was -3.19%. The figure for `O=C([C@H]1C[C@H]2OCC[C@H]2N(C(=O)c2ccccn2)C1)N1CCCCO1` is 62.1%. As to `Cc1n[nH]c(C2CN(C(=O)CCc3cscn3)CCO2)n1` (stereo unspecified), the INHIBITION is on record as -4.43%. On to `CCN(CC)C(=O)COc1ccnc2cc(OC)ccc12`, for which the INHIBITION came out at 50.42%. With `Cc1nn(C)c(N(C)C)c1CNCCC(=O)NC1CCCC1`, the INHIBITION stood at 41.76%. With `CCc1nc(C2CCCN(C(=O)c3ccc(Cl)cc3)C2)no1` (stereo unspecified), the INHIBITION was 9.82%. On to `Cc1cccc(N(CCC(N)=O)CC(=O)NC2CCCC2)c1`, for which the INHIBITION is -22.8%. In the case of `O=C(Nc1cccnc1)[C@@H]1C[C@H]2OCC[C@H]2N(Cc2ccsc2)C1`, the INHIBITION amounted to -83.74%.

On to `Cc1cnn(C2CCCN(C(=O)c3sccc3-n3cnnn3)C2)c1` (stereo unspecified), for which the INHIBITION is 51.21%. As to `NCc1cn(CC2CCCN(C(=O)CC3=CCCCC3)C2)nn1` (stereo unspecified), the INHIBITION is reported as 16.72%. Under `COCCN1CCOCC12CCN(C(=O)c1cccnc1)CC2` stands 0.91%; under `CCCSc1ncc(-c2nccn2CCO)cn1`, 52.98%. Under `Cc1ccc(-c2noc(CN3CCc4cncnc4C3)n2)cc1` stands -49.27%; under `CC(C)N(Cc1ccc(C#N)cc1)Cc1nnsc1Cl`, 22.34%; under `CCOCCC(=O)Nc1cccc(Oc2ccccn2)c1`, 3.59%.

For the compound `O=C(CC[C@@H]1CCCN2CCCC[C@H]12)NCCc1cc(O)ncn1`, the INHIBITION was -20.38%. As for `c1cnn(Cc2ccc(CN3CCC4(CCNCC4)C3)cc2)c1`, the INHIBITION worked out at 56.79%. Consider `O=C(CC1CCCO1)NCc1ccc(Br)cc1F` (stereo unspecified), for which the INHIBITION is -7.89%. Consider `COCCN1C(=O)[C@@H]2CC[C@H]1CN(Cc1nnc(C3CC3)o1)C2`, for which the INHIBITION was 29.18%.

`Cc1ccc(CN(C(=O)NCC2CCS(=O)(=O)C2)C2CC2)o1` (stereo unspecified): the INHIBITION worked out at 26.39%. For `CCN(C)c1ncnc2c1CCN(CC1CCOC1)CC2` (stereo unspecified), the INHIBITION is 26.76%. As to `CCOCCCNC(=O)NCc1c(C)nn(C)c1C`, the INHIBITION is on record as 6.4%. For `COc1ccc(-c2cc3nc([C@H](C)NC(=O)C4CC4)nn3cn2)cc1`, the INHIBITION is given as 20.72%. Consider `Nc1nc2c(c(NCc3nccs3)n1)CCN(CC1CCCC1)CC2`, for which the INHIBITION was -1.29%. Turning to `COCC(=O)N1CCCC1c1cc(Nc2nnc(C)s2)nc(C)n1` (stereo unspecified), the INHIBITION was determined as 10.43%.

Regarding `Cn1ccnc1CN1CCC2(CC1)CCN(Cc1ccoc1)C2`, the INHIBITION came out at -78.53%. On to `CCN(CC)S(=O)(=O)CC(=O)N1CCc2ccc(C)cc21`, for which the INHIBITION is listed as -13.17%. For the compound `COc1ncc(C2(O)CCN(Cc3cc(F)ccc3F)CC2)c(OC)n1`, the INHIBITION was found to be -48.87%. With `COc1ccc(CCN2CC(n3nc(C)cc3C)C2)cc1`, the INHIBITION is given as 33.55%.

As for `CCc1nsc(N2CCN(C(=O)COc3ccccc3)CC2)n1`, the INHIBITION is 61.82%. Under `Cn1nnc2cc(C(=O)NS(=O)(=O)c3cccc(C#N)c3)ccc21` stands -40.9%.
